# Results as given in PubChem BioAssay (NCI).
# The panel holds about 83,000 compounds, 20% with a hit somewhere; the sample as a whole holds those more often.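 Single-dose data. Exposure time 48 hours. Values below 10 considered active.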 Values without a mark were called inactive. Calls of active or inactive are those of the source.
# System: LOX IMVI melanoma
# Assay: NCI-60 one-dose screen, 48 h (100 = growth as untreated, 0 = no growth, -100 = all killed)
# Conditions: 10 µM unless noted
row,Structure (SMILES),growth
1,O=[N+]([O-])c1ccc(NS(=O)(=O)c2cc(Cl)ccc2Cl)c2ccccc12,56.4%
2,O=C(NCCNc1nccc(-c2c(-c3cccc(O)c3)nc3sccn23)n1)c1ccccc1,23.2%
3,NS(=O)(=O)c1ccc(CCN2C(=O)/C(=C\c3ccc(Cl)cc3)C=C2c2ccc(Oc3ccccc3)cc2)cc1,81%
4,Cc1cn([C@]2(CF)O[C@H](CO)C2C)c(=O)[nH]c1=O (stereo partly drawn),97.9%
5,CC(Cc1cccc(C(F)(F)F)c1)NCCOC(=O)c1ccccc1 (stereo not drawn),96.3%
6,CCCCN(CCCC)c1ccc(C(=N)c2ccc(N(C)C)cc2)cc1,-95.9% (active)
7,COC(=O)/C=C/C(=O)c1cc(C)cc(C)c1O,98.1%
8,O=C1C(Cl)=C(Nc2ccccc2)C(=O)C(Cl)=C1Nc1ccccc1,96.9%
9,CC1(C)Cc2c(Br)c(Br)c(Br)c(OCC(O)CN3CCN(c4ccccn4)CC3)c2O1 (stereo not drawn),68.6%
10,Cc1ccc(-c2cn3cc([N+](=O)[O-])ccc3n2)cc1,58.3%
11,CCCOC(=O)c1ccc([N+](=O)[O-])o1,101%
12,CCOC(=O)CSc1nnc(-c2cc3c([nH]c4ccccc43)c(-c3cccc(O)c3)n2)n1-c1ccc(C)cc1,32.6%
13,O=C(NCCNc1nccc(-c2c(-c3cccc(O)c3)nc3sccn23)n1)c1ccc(N2CCOCC2)c(C(F)(F)F)c1,42.2%
14,COc1ccc(-c2nn(-c3cccc(Cl)c3)cc2-c2cc(-c3ccc(Br)cc3)[nH]c(=O)c2C#N)cc1,69.6%
15,Clc1ccc2c(NCCNc3nc(Cl)nc4ccccc34)ccnc2c1,-89.4% (active)
16,COc1ccc2c(c1)/C(=C/c1c(-c3cc(OC)c(OC)c(OC)c3Br)nc3sccn13)C(=O)N2,64.7%
17,COc1ccccc1N1CCN(CCCOc2ccc(OCCCN3CCN(c4ccccc4OC)CC3)c(C(=O)c3cc(OC)c(OC)c(OC)c3)c2)CC1,116%
18,C=C1C(=O)O[C@H]2[C@H]1CC/C(COC(=O)CCCC(=O)OC/C1=C/CC[C@@]3(C)O[C@H]3[C@H]3OC(=O)C(=C)[C@@H]3CC1)=C\CC[C@@]1(C)O[C@@H]21,-70.3% (active)
19,O=C(Cn1c2ccccc2c2ccncc21)N/N=C/c1cc(O)c(O)c(O)c1,96.9%
20,C=C1C(=O)O[C@H]2[C@H]1CC/C(COC(=O)c1ccc(C#N)cc1)=C\CC[C@@]1(C)O[C@@H]21,-81.4% (active)
21,C=CC(C)(O)CCC1C(=C)CCC2C(C)(C)CCCC12C (stereo not drawn),97.2%
22,O=c1nc(N2CCOCC2)oc2c(-c3cccc4ccccc34)cccc12,80.1%
23,CC(=O)c1ccc2c(c1)C1C=CCC1[C@H](c1cc3c(cc1Br)OCO3)N2 (stereo partly drawn),-35.6% (active)
24,COc1cc2c(cc1OC)-c1c(oc3c4c(ccc3c1=O)OC(C)(C)C=C4)CO2,63%
25,NN=C(c1ccc(Cl)cc1)c1ccc(Cl)cc1,77.1%
26,CCCCCCCCCCCC(=O)OCCNC(=O)C[n+]1ccccc1,106%
27,CC(C)(C)OC(=O)N1CCN(CCn2cc(C(F)(F)F)c3c(Cl)ncnc32)CC1,-81% (active)
28,Cc1cn(-c2cc(C(=O)Nc3cccc(-n4ccc5c(NC(=O)c6ccccc6)nccc54)c3)cc(C(F)(F)F)c2)cn1,5.46% (active)
29,Clc1ccc(OCc2nc(-c3ccccc3)n[nH]2)c(Cl)c1,94.6%

# System: SK-MEL-28 melanoma
# Assay: as above
# Conditions: 10 µM unless noted
row,Structure (SMILES),growth
1,Nc1ncnc2c1ncn2C1OC(COC(c2ccccc2)(c2ccccc2)c2ccccc2)C(O)C1O (stereo not drawn),96.2%
2,O=C(Nc1ccc(-n2cc(-c3ccncc3)c(-c3ccc(O)c(Cl)c3)n2)cc1)c1cc(C(F)(F)F)cc(C(F)(F)F)c1,68.8%
3,CN1C(=O)C2(SCC(C(=O)NCC(=O)OC(C)(C)C)N2C(=O)C2CCCCC2)c2ccccc21 (stereo not drawn),103%
4,CCC1S/C(=N\N=C(/C)c2cc3ccccc3o2)N(c2ccccc2)C1=O (stereo not drawn),114%
5,CC(C)(C)OC(=O)NCc1cccc(N=C=S)c1,23.1%
6,CCOc1ccc(NC(=O)Nc2cc(C(C)C)ccc2C)cc1,68%
7,O=C(NCCNc1nccc(-c2c(-c3cccc(O)c3)nc3sccn23)n1)Nc1cccc(C(F)(F)F)c1,48.8%
8,C=C1c2c(Cl)ccc(O)c2C(O)=C2C(=O)[C@]3(O)C(O)=C(C(N)=O)C(=O)[C@@H](N(C)C)[C@@H]3[C@@H](O)[C@H]12,25.8%
9,CCN(CC)CCN1C(=O)c2c(c3c4ccccc4[nH]c3c3[nH]c4ccccc4c23)C1=O,96.3%
10,O=C1OC(c2ccc(-c3ccccc3)cc2)=C/C1=C/C=C/c1ccccc1,103%
11,O=[N+]([O-])c1ccc(NS(=O)(=O)c2cc(Cl)ccc2Cl)c2ccccc12,35.4%
12,O=C(NCCNc1nccc(-c2c(-c3cccc(O)c3)nc3sccn23)n1)c1ccccc1,37.8%
13,NS(=O)(=O)c1ccc(CCN2C(=O)/C(=C\c3ccc(Cl)cc3)C=C2c2ccc(Oc3ccccc3)cc2)cc1,79.8%
14,Cc1cn([C@]2(CF)O[C@H](CO)C2C)c(=O)[nH]c1=O (stereo partly drawn),121%
15,CC(Cc1cccc(C(F)(F)F)c1)NCCOC(=O)c1ccccc1 (stereo not drawn),107%
16,CCCCN(CCCC)c1ccc(C(=N)c2ccc(N(C)C)cc2)cc1,-70.1% (active)
17,COC(=O)/C=C/C(=O)c1cc(C)cc(C)c1O,102%
18,O=C1C(Cl)=C(Nc2ccccc2)C(=O)C(Cl)=C1Nc1ccccc1,119%
19,CC1(C)Cc2c(Br)c(Br)c(Br)c(OCC(O)CN3CCN(c4ccccn4)CC3)c2O1 (stereo not drawn),115%
20,Cc1ccc(-c2cn3cc([N+](=O)[O-])ccc3n2)cc1,94.3%

row,Structure (SMILES),growth
1,CCCOC(=O)c1ccc([N+](=O)[O-])o1,106%
2,CCOC(=O)CSc1nnc(-c2cc3c([nH]c4ccccc43)c(-c3cccc(O)c3)n2)n1-c1ccc(C)cc1,79.9%
3,O=C(NCCNc1nccc(-c2c(-c3cccc(O)c3)nc3sccn23)n1)c1ccc(N2CCOCC2)c(C(F)(F)F)c1,42.8%
4,COc1ccc(-c2nn(-c3cccc(Cl)c3)cc2-c2cc(-c3ccc(Br)cc3)[nH]c(=O)c2C#N)cc1,99.6%
5,Clc1ccc2c(NCCNc3nc(Cl)nc4ccccc34)ccnc2c1,-78.7% (active)
6,COc1ccc2c(c1)/C(=C/c1c(-c3cc(OC)c(OC)c(OC)c3Br)nc3sccn13)C(=O)N2,123%
7,COc1ccccc1N1CCN(CCCOc2ccc(OCCCN3CCN(c4ccccc4OC)CC3)c(C(=O)c3cc(OC)c(OC)c(OC)c3)c2)CC1,115%
8,C=C1C(=O)O[C@H]2[C@H]1CC/C(COC(=O)CCCC(=O)OC/C1=C/CC[C@@]3(C)O[C@H]3[C@H]3OC(=O)C(=C)[C@@H]3CC1)=C\CC[C@@]1(C)O[C@@H]21,8.77% (active)
9,O=C(Cn1c2ccccc2c2ccncc21)N/N=C/c1cc(O)c(O)c(O)c1,108%
10,C=C1C(=O)O[C@H]2[C@H]1CC/C(COC(=O)c1ccc(C#N)cc1)=C\CC[C@@]1(C)O[C@@H]21,3.18% (active)
11,C=CC(C)(O)CCC1C(=C)CCC2C(C)(C)CCCC12C (stereo not drawn),101%
12,O=c1nc(N2CCOCC2)oc2c(-c3cccc4ccccc34)cccc12,94.4%
13,CC(=O)c1ccc2c(c1)C1C=CCC1[C@H](c1cc3c(cc1Br)OCO3)N2 (stereo partly drawn),72.7%
14,COc1cc2c(cc1OC)-c1c(oc3c4c(ccc3c1=O)OC(C)(C)C=C4)CO2,93.8%
15,NN=C(c1ccc(Cl)cc1)c1ccc(Cl)cc1,117%
16,CCCCCCCCCCCC(=O)OCCNC(=O)C[n+]1ccccc1,109%
17,CC(C)(C)OC(=O)N1CCN(CCn2cc(C(F)(F)F)c3c(Cl)ncnc32)CC1,52.8%
18,Cc1cn(-c2cc(C(=O)Nc3cccc(-n4ccc5c(NC(=O)c6ccccc6)nccc54)c3)cc(C(F)(F)F)c2)cn1,33.3%
19,Clc1ccc(OCc2nc(-c3ccccc3)n[nH]2)c(Cl)c1,110%
